# PubChem BioAssay (Tox21)
# Inconclusive results are not listed. Active and inactive are the calls of the source. Calls follow the shape of the dose curve; as a rule, active = well fitted cell-killing curve with a large enough effect in the repeat runs; inconclusive = weak or mixed curves, or effect the other way; inactive = flat fitted curve, though single readings scatter.
# Test: qHTS assay to identify small molecule antagonists of the constitutive androstane receptor (CAR) signaling pathway - cell viability counter screen (AID 1224837); also: nearly all actives have a fitted effect of over 45% in size
# Settings: HepG2-CYP2B6-hCAR viability, CellTiter-Fluor, 23 h, co-treated with 50 nM CITCO; series mostly up to 92.4 µM; activity change, negative = cytotoxicity: at the top concentration
# Description: National Center for Advancing Translational Sciences [NCATS]
# NIH Chemical Genomics Center [NCGC]
# U.S. Environmental Protection Agency [EPA]
# National Institutes of Environmental Health Sciences [NIEHS]
# National Toxicology Program [NTP]
# U.S. Food and Drug Administration [FDA]
# The constitutive androstane receptor (CAR) is a nuclear receptor which regulates multiple drug metabolizing enzymes (DMEs) and transporters. Activating CAR will generally increase the transcription and subsequent translation of CYP2B6 and CYP3A4. These two DMEs represent about 50% of the drug metabolizing potential in the body. When CAR is deactivated, the metabolizing potential in the body will decrease, subsequently increasing the toxicity in the body or lowering the therapeutic potential of a pro-drug. Recently, there have also been studies performed indicating CARs role in energy metabolism and cancer therapy. Therefore, inhibiting CARs activity could have a potential effect on diabetes and cancer. Identifying environmental toxins and compounds which modulate CAR, through the use of the Tox21 10K compound collection, will be an important step in determining the toxicity and potential therapeutic effects these factors will have on the human body. To differentiate true CAR antagonists from cytotoxic substances, the assay is multiplexed with a cell viability assay.
# Tox21 Assay Protocol Summary:
# A double-stable (hCAR and CYP2B6-2.2kb) transfected cell line, derived from human hepatoma (HepG2) cells, was utilized for the duration of the quantitative high-throughput screens. The HepG2-CYP2B6-hCAR cells were dispensed at 2500 cells/4 uL/well in 1536-well white solid bottom plates using a Multidrop Combi. After the assay plates were incubated at 37 C/5% CO2 for 4 hrs, 23 nL of compounds at 15 concentrations (from 5-48 columns) or positive control (from 1 to 4 columns) were transferred to the assay plates using a Pintool station. One uL of CITCO (final concentration = 50 nM) was added, using a Flying Reagent Dispenser, inside each well. After a 23 hr incubation period at 37 C/5% CO2, 1 uL of CellTiter-Fluor reagent was added into each well of the assay plates using a Flying Reagent Dispenser. The fluorescence intensity in the plates was then measured using a ViewLux plate reader.
# % is scaled to controls: 0 for no effect and ±100 for the full control effect; potency is read from the fitted curve at half-maximal effect.
Structure (SMILES),"activity change, negative = cytotoxicity",Potency
COC(=O)C1=C(C)NC(C)=C(C(=O)OCCc2ccc(N3CCN(C(c4ccccc4)c4ccccc4)CC3)cc2)C1c1cccc([N+](=O)[O-])c1 (stereo not given),0.864% [at 42.5 µM] (inactive),–
C=CC(=O)OCCn1c(=O)n(CCOC(=O)C=C)c(=O)n(CCOC(=O)C=C)c1=O,–,19.3 µM (active)
NC(=O)NS(=O)(=O)c1ccc(N)cc1,-3.15% [at 42.5 µM] (inactive),–
CN(C)c1ccc(C2(c3ccc(N(C)C)cc3)OC(=O)c3cc(N(C)C)ccc32)cc1,5.14% (inactive),–
Oc1cccc(-c2c3nc(c(-c4cccc(O)c4)c4ccc([nH]4)c(-c4cccc(O)c4)c4nc(c(-c5cccc(O)c5)c5ccc2[nH]5)CC4)C=C3)c1,–,5.31 µM (active)
CCN(Cc1cccnc1)C(=O)c1cccc(Cl)c1[C@]1(C)C(=O)N(Cc2ccc(OC)cc2OC)c2ccc(Cl)cc21,-26.3% (inactive),–
COc1cccc2c1C(=O)c1c(O)c3c(c(O)c1C2=O)C[C@@](O)(C(=O)CO)C[C@@H]3O[C@H]1C[C@H](N)[C@H](O[C@@H]2CCCCO2)[C@H](C)O1,–,8.41 µM (active)
Nc1ccc(N)c2ccccc12,–,30.6 µM (active)
CC/C(=C(\c1ccc(O)cc1)c1ccc(OCCN(C)C)cc1)c1ccccc1,–,68.7 µM (active)
c1ccc(CSCc2ccccc2)cc1,-5.71% (inactive),–
CCCCCOc1ccccc1/C(=C\SC)n1ccnc1,-24.6% [at 42.5 µM] (inactive),–
CC1=C(C(=O)OC(C)C)C(c2cccc([N+](=O)[O-])c2)C(C(=O)OC2CN(C(c3ccccc3)c3ccccc3)C2)=C(N)N1 (stereo not given),–,29.8 µM (active)
Cc1ccc(O)c2ncccc12,–,11.9 µM (active)
CCCCCCOC(=O)c1ccc(O)cc1,–,inactive
COCCCC/C(=N\OCCN)c1ccc(C(F)(F)F)cc1,-7.1% [at 42.5 µM] (inactive),–
CC(C)(C)c1ccc(C(=O)CCCN2CCC(OC(c3ccccc3)c3ccccc3)CC2)cc1,–,29.8 µM (active)
O=c1[nH]cnc2nc[nH]c12,-0.453% [at 42.5 µM] (inactive),–
CO[Si](CCCNc1ccccc1)(OC)OC,12.7% (inactive),–
Oc1ccc(C2(c3ccc(O)cc3)CC3CC2C2CCCC32)cc1 (stereo not given),–,52.3 µM (active)
CSc1ccc(/C=C2/C(C)=C(CC(=O)O)c3cc(F)ccc32)cc1,-7.78% [at 42.5 µM] (inactive),–

Structure (SMILES),"activity change, negative = cytotoxicity",Potency
CCCCCCCC[N+](CCCCCCCC)(CCCCCCCC)CCCCCCCC,–,9.67 µM (active)
CCCCCCCCCCCCCC[P+](CCCC)(CCCC)CCCC (tested in a mixture with another compound),–,19.4 µM (active)
CCCCCCCC[P+](CCCCCCCC)(CCCCCCCC)CCCCCCCC,–,3.83 µM (active)
Oc1ccc2c(c1)-c1ccccc1C2,-9.79% (inactive),–
COC(=O)C1=C(C)NC(C)=C(C(=O)OCC(C)C)C1c1ccccc1[N+](=O)[O-] (stereo not given),-20.3% [at 42.5 µM] (inactive),–
Clc1ccc2cc3ccccc3cc2c1,0.448% (inactive),–
CCCC1O[C@@H]2C[C@H]3[C@@H]4CCC5=CC(=O)C=C[C@]5(C)[C@H]4[C@@H](O)C[C@]3(C)[C@]2(C(=O)CO)O1 (stereo not given in full),–,inactive
NNc1nc(-c2ccc(N)cc2)cs1,-16.5% (inactive),–
[Cl][Bi]([Cl])([c]1ccccc1)([c]1ccccc1)[c]1ccccc1,–,19.2 µM (active)
O=C(O)c1ccc(Cl)c(Cl)c1,4.91% (inactive),–
CCCN(CCC)C(=O)C(CCC(=O)OCCCN1CCN(CCOC(=O)Cc2c(C)n(C(=O)c3ccc(Cl)cc3)c3ccc(OC)cc23)CC1)NC(=O)c1ccccc1 (stereo not given),–,26.6 µM (active)
[O-][n+]1ccccc1SSc1cccc[n+]1[O-],–,0.206 µM (active)
C1CCCC1,1.15% (inactive),–
COc1ccc(-c2ccc3cc(C(=O)O)ccc3c2)cc1C12CC3CC(CC(C3)C1)C2,-21.8% [at 42.5 µM] (inactive),–
OCCCCCCCCCCCCBr,-10.8% (inactive),–
CNCc1cc(F)ccc1Oc1ccc(Cl)c(Cl)c1,–,61.1 µM (active)
O=C1c2ccccc2Cc2ccccc21,-26.3% (inactive),–
CCc1oc2ccccc2c1C(=O)c1cc(Br)c(O)c(Br)c1,0.866% [at 42.5 µM] (inactive),–
Cc1oc(-c2ccccc2)nc1CCC(=O)c1ccc(CC2SC(=O)NC2=O)cc1 (stereo not given),-14.8% [at 42.5 µM] (inactive),–
CCCCCCCCCCC=O,1.02% (inactive),–
